Measurements as given in PubChem BioAssay (Tox21).
Unmarked numbers belong to inactive results. Results filed as inconclusive are left out. Entries that show only a call come without a potency. Calls of active or inactive are those of the source. Unless noted, the call rests on the fitted dose curve; in most records, active means well fitted curve in the direction sought with a large enough effect in the repeat runs; inconclusive means weak or mixed curves; inactive means flat fitted curve, though single readings scatter.

Key:
[1] = qHTS assay to test for compound auto fluorescence at 535 nm (green) in HEK293 cells (AID 720680)
[2] = qHTS assay to test for compound auto fluorescence at 460 nm (blue) in HEK293 cell free culture (AID 720681)
Procedure, shortened: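 Test compounds were pinned into cell-free culture medium (DMEM with 10% FBS) and fluorescence was read directly at Ex/Em 405/460 nm. Signals were expressed as fluorescence equivalents of triamterene, with DMSO vehicle as control.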

[3] = qHTS assay to test for compound auto fluorescence at 535 nm (green) in HEK293 cell free culture (AID 720682)
Procedure, shortened: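 Green-channel intensity (Ex/Em 485/535 nm) was recorded from compound-treated wells containing only DMEM with 10% FBS. Fluorescein provided the equivalency standard.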

[4] = qHTS assay to test for compound auto fluorescence at 590 nm (red) in HEK293 cell free culture (AID 720683)
Procedure, shortened: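 Tox21 10K library compounds were pinned into cell-free DMEM with 10% FBS and fluorescence was read at excitation 540 nm. Activity is expressed as Rose Bengal sodium equivalency.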

[5] = qHTS assay to test for compound auto fluorescence at 590 nm (red) in HepG2 cell free culture (AID 720684)
Procedure, shortened: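 Red fluorescence (540 nm excitation, 590 nm emission) was measured after compound transfer into cell-free MEM supplemented with 10% FBS. Values are equivalencies against Rose Bengal sodium.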

[6] = qHTS assay to test for compound auto fluorescence at 460 nm (blue) in HepG2 cell free culture (AID 720685)
Procedure, shortened: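 Compound (23 nL) or DMSO pinned into cell-free MEM with 10% FBS; blue fluorescence read at 405/460 nm excitation/emission, expressed as auto-fluorescence equivalency to triamterene.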

[7] = qHTS assay to test for compound auto fluorescence at 535 nm (green) in HepG2 cell free culture (AID 720686)
[8] = qHTS assay to test for compound auto fluorescence at 460 nm (blue) in HepG2 cells (AID 720687)
Procedure, shortened: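 Cells (2,000/well in MEM with 10% FBS) attached overnight at 37 C, then were exposed to compound or DMSO for 1 hr at 37 C, 5% CO2. Fluorescence read at Ex/Em 405/460 nm, expressed as triamterene-equivalent signal.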

[9] = target: Glucocorticoid receptor (Homo sapiens) (UniProt P04150); assay: qHTS assay to identify small molecule agonists of the glucocorticoid receptor (GR) signaling pathway (AID 720691; active means well fitted activation curve with a large enough effect in the signal ratio in the repeat runs, not every such curve was filed as active; the % refers to the signal ratio; further: potency means the concentration at half of the fitted maximal effect)
Procedure, shortened: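 qHTS in GR-bla HeLa cells: 4 h settling at 37 C/5% CO2, 18 h compound incubation at 37 C, 2 h LiveBLAzer B/G FRET substrate at room temperature, fluorescence intensity measured.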

[10] = target: Glucocorticoid receptor (Homo sapiens) (UniProt P04150); assay: qHTS assay to identify small molecule antagonists of the glucocorticoid receptor (GR) signaling pathway (AID 720692; active means well fitted inhibition curve with a large enough effect in the signal ratio in the repeat runs, not every such curve was filed as active; the % refers to the signal ratio; further: potency means the concentration at half of the fitted maximal effect)
Procedure, shortened: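 Inhibition of glucocorticoid signalling is measured in HeLa cells with a GRE-controlled beta-lactamase reporter; cells are co-treated with compound and 5 nM dexamethasone (final) for 18 h before FRET substrate readout.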

Sequence of Glucocorticoid receptor (Homo sapiens) (P04150 whole entry, looked up): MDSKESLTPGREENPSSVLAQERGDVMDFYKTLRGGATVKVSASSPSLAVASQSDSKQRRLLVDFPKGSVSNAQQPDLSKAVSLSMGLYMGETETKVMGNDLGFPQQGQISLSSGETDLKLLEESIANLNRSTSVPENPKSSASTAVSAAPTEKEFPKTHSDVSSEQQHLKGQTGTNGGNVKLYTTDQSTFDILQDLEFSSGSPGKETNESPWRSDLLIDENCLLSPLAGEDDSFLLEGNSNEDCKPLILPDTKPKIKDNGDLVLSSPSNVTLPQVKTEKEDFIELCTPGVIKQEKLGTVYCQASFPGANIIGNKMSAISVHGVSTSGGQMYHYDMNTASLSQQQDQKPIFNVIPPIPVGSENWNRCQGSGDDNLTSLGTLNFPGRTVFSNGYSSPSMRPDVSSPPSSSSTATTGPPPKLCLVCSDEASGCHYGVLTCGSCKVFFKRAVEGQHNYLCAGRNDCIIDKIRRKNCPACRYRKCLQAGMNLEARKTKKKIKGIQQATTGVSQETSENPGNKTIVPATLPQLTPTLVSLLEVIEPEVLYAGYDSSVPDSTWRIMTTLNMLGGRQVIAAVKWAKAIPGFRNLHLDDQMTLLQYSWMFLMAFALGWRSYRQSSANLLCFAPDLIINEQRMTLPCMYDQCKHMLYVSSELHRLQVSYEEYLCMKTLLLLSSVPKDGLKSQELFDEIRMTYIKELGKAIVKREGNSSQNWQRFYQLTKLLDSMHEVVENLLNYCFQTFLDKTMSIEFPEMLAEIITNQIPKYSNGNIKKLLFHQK

Row | Structure (SMILES) | outcome [1] | Potency [2] | outcome [3] | outcome [4] | outcome [5] | Potency [6] | outcome [7] | Potency [8] | Potency [9] | Potency [10] | fluorescence, % of fluorescein [1] | fluorescence, % of fluorescent control [2] | activity change [3] | fluorescence, % of fluorescent control [4] | fluorescence, % of Rose Bengal [5] | fluorescence, % of fluorescent control [6] | fluorescence, % of fluorescein control [7] | fluorescence, % of fluorescent control [8]
1 | COC(=O)CCCC(=O)O | inactive | inactive | inactive | inactive | inactive | inactive | inactive | inactive | – | – | – | – | – | – | – | – | – | –
2 | CC(=O)c1ccc(C)cc1 | inactive | inactive | inactive | inactive | inactive | inactive | inactive | inactive | – | – | – | – | – | – | – | – | – | –
3 | CCC(C)OC(=O)N1CCCCC1CCO (stereo unspecified) | inactive | inactive | inactive | inactive | inactive | inactive | inactive | inactive | – | – | – | – | – | – | – | – | – | –
4 | Cc1c(C)n(CCN(C)C)c2ccc(C(=O)OCCN(C)C)cc12 | inactive | inactive | inactive | inactive | inactive | inactive | inactive | inactive | – | – | – | – | – | – | – | – | – | –
5 | CCCCOCC(C)OCC(C)O (stereo unspecified) | inactive | inactive | inactive | inactive | inactive | inactive | inactive | inactive | – | – | – | – | – | – | – | – | – | –
6 | NC(CS)C(=O)O (stereo unspecified) | inactive | inactive | inactive | inactive | inactive | inactive | inactive | – | – | – | – | – | – | – | – | – | – | –
7 | Cc1cc(C)c(NC(=O)CN(CC(=O)O)CC(=O)O)c(C)c1Br | inactive | inactive | inactive | inactive | inactive | inactive | inactive | inactive | inactive | – | – | – | – | – | – | – | – | –
8 | c1cc(CN2CCCCC2)cc(OCCCNc2nc3ccccc3s2)c1 | inactive | inactive | inactive | inactive | inactive | inactive | inactive | inactive | inactive | – | – | – | – | – | – | – | – | –
9 | CCc1cc(S(=O)(=O)O)c2cc(C(C)C)cccc1-2 | inactive | inactive | inactive | inactive | inactive | inactive | inactive | inactive | inactive | – | – | – | – | – | – | – | – | –
10 | NC1CCN(c2cccc(Cl)n2)CC1 | inactive | inactive | inactive | inactive | inactive | inactive | inactive | inactive | inactive | inactive | – | – | – | – | – | – | – | –
11 | COc1nc(C)nc(N)n1 | inactive | inactive | inactive | inactive | inactive | inactive | inactive | inactive | inactive | inactive | – | – | – | – | – | – | – | –
12 | OCc1ccccn1 | inactive | inactive | inactive | inactive | inactive | inactive | inactive | inactive | inactive | – | – | – | – | – | – | – | – | –
13 | CC/C=C\C#N | inactive | inactive | inactive | inactive | inactive | inactive | inactive | inactive | inactive | – | – | – | – | – | – | – | – | –
14 | CC(C=O)Cc1ccc(C(C)C)cc1 (stereo unspecified) | inactive | inactive | inactive | inactive | inactive | inactive | inactive | inactive | inactive | inactive | – | – | – | – | – | – | – | –
15 | CC1=CCC2C(C1)C2(C)C (stereo unspecified) | inactive | inactive | inactive | inactive | inactive | inactive | inactive | inactive | inactive | inactive | – | – | – | – | – | – | – | –
16 | C[C@H](O)C(=O)Nc1c(I)c(C(=O)NC(CO)CO)c(I)c(C(=O)NC(CO)CO)c1I | – | – | – | – | – | – | – | – | 6.44 µM (active) | – | -0.048% [at 18.6 µM] | -0.108% [at 18.6 µM] | 0.0506% [at 18.6 µM] | 0.0628% [at 18.6 µM] | 0.0851% [at 18.6 µM] | -0.0806% [at 18.6 µM] | -0.0219% [at 18.6 µM] | -0.0019% [at 18.6 µM]
17 | CCn1cc(C(=O)O)c(=O)c2cc(F)c(N3CCN(C)CC3)cc21 | inactive | inactive | inactive | inactive | inactive | inactive | inactive | inactive | inactive | – | – | – | – | – | – | – | – | –
18 | CC(C)=CCC/C(C)=C/C(=O)O | inactive | inactive | inactive | inactive | inactive | inactive | inactive | inactive | inactive | inactive | – | – | – | – | – | – | – | –
19 | Cc1cc(C)cc(OCC2CNC(=O)O2)c1 (stereo unspecified) | inactive | inactive | inactive | inactive | inactive | inactive | inactive | inactive | inactive | inactive | – | – | – | – | – | – | – | –
20 | COC(=O)C1=C(C)NC(C)=C(C(=O)OCC(C)=O)C1c1ccccc1[N+](=O)[O-] (stereo unspecified) | inactive | inactive | inactive | inactive | inactive | inactive | inactive | inactive | inactive | 21.3 µM (active) | – | – | – | – | – | – | – | –
21 | CO[Si](OC)(OC)OC | inactive | inactive | inactive | inactive | inactive | inactive | inactive | inactive | inactive | inactive | – | – | – | – | – | – | – | –
22 | Cc1nc(-c2ccc(OCC(C)C)c(C#N)c2)sc1C(=O)O | inactive | inactive | inactive | inactive | inactive | inactive | inactive | inactive | inactive | – | – | – | – | – | – | – | – | –
23 | Cn1ccc2cc3c(cc21)CCN3C(=O)Nc1cccnc1 | inactive | inactive | inactive | inactive | inactive | inactive | inactive | inactive | inactive | – | – | – | – | – | – | – | – | –
24 | CCCCc1ccc2cccc(S(=O)(=O)O)c2c1 | inactive | inactive | inactive | inactive | inactive | inactive | inactive | inactive | inactive | – | – | – | – | – | – | – | – | –
25 | CCCc1ccccc1O | inactive | inactive | inactive | inactive | inactive | inactive | inactive | inactive | inactive | – | – | – | – | – | – | – | – | –
